The entries come from a sample that favours hits as a whole.
ERK EGF block – blocks ERK signaling stimulated by EGF; HEK293-V1b, EGF-stimulated phospho-ERK AlphaScreen; Potency, µM (titrated, usually from 11.5 µM), actives largely listed as inhibitors; 130,000 compounds, 0.41% hits; active = well fitted inhibition curve with a large enough effect; note: nearly all actives have a fitted effect of over 55% in size
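V1b-HEK293, 1% FBS o/n; cpd 30 min 37C; EGF 25 nM final, 5 min; lyse 10 min; AlphaScreen beads 5 h RT. Normalized DMSO basal vs EGF max; Hill AC50.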
Of the large screens only hits and unclear results are named; the others gave an inactive call.

OC1C2COC(O2)[C@H](O)C1O (some centres not stated)	none
CCN1C(c2ccccc2)=C(c2ccccc2)S/C1=C/C=C1\SC(=S)N(C)C1=O	ERK EGF block 3.2µM
O=C(Nc1ccccc1)OC[C@H](CN1CCCCC1)OC(=O)Nc1ccccc1	none
CCC(=O)/C=C1/Sc2ccc(OC)cc2N1CCO	none
CN1/C(=C/C=C(C#N)C#N)C(C)(C)c2ccccc21	none
CCOC(=O)C(=O)c1c(C)cc2ccccn12	none
N#Cc1cccc(CS(=O)(=O)c2ccccc2)c1	none
CC1CCCN(C2=C(Cl)C(=O)N(c3cccc(Cl)c3)C2=O)C1 (configuration not stated)	none
O=[N+]([O-])c1cccnc1N/N=C/c1ccccc1O	none
O=C1Nc2ccc(Br)cc2/C1=C/C1CC=CCC1 (configuration not stated)	none
Cc1ccc(NC(=O)c2ccc(OCC3CCCO3)cc2)cc1 (configuration not stated)	none
COc1ccc(Nc2c(-c3ccc(OC)cc3)nc3cnccn23)cc1	none
CCOc1ccc(-c2cc(C(=O)NCC3CCCO3)c3ccccc3n2)cc1 (configuration not stated)	none
Cc1ccc(N=CC2=C(O)CC(c3ccccc3Cl)CC2=O)cc1 (configuration not stated)	ERK EGF block 20µM
O=C(/C=C\Nc1ccc2c(c1)OCO2)c1ccc2c(c1)OCO2	none
CC1=CC(=O)C2=C(C)C[C@@H]3OC(=O)[C@@H](C)[C@H]3C=C12	none
Cc1ccc(N=CC2=C(O)CC(c3cccc(Cl)c3)CC2=O)cc1 (configuration not stated)	none
COC(=O)[C@@H]1[C@@H]2C[C@H]3c4[nH]c5ccccc5c4CCN3C[C@@H]2CC[C@@H]1O	none
C[C@@H](C(=O)N[C@@H](CO)Cc1ccccc1)[C@H]1C[C@]1(C)[C@H](NC(=O)OCc1ccccc1)c1ccccc1	none
C/C(=N\N(C)C)C1=C(O)c2ccccc2C1=O	none
CCC[C@@H]1C[C@@]1(CCC)[C@@H](NC(=O)Oc1ccccc1)c1ccc(C(=O)OC)cc1	none
COC(=O)[C@@]1(Cc2ccc(OC)cc2)[C@H]2c3cc(C(=O)N4CCCC4)n(CCc4c[nH]c5cc(F)ccc45)c3C[C@H]2CN1C(=O)c1ccccc1	none
CCN(CC)c1ccc(/C=N/N2CCN(Cc3ccc(Cl)cc3)CC2)c(O)c1	ERK EGF block 14.1µM
Cc1nc(N2CCOCC2)c2nc(-c3ccccc3)n(CCN(C)C)c2n1	none
COC(=O)N1CCC2(CCCN(c3ncccn3)C2)CC1	none
CC(C)C1NC(=O)[C@H](CCCCN)NC(=O)[C@@H](Cc2c[nH]c3ccccc23)NC(=O)[C@H](Cc2ccc(O)cc2)NC(=O)[C@H](C)N(C)C(=O)[C@H](Cc2ccccc2)NC1=O (some centres not stated)	none
CN(C)c1ccc(C(=O)OCC(=O)NC2CCCCCC2)cc1	none
COc1ccc(C(=O)[C@]2(C)C=C(c3ccc(OC)cc3)[C@H](C)C2)cc1	none
COc1ccc2nc3cccc(OC)c3nc2c1	none
COc1ccc(CCN2C(=O)CC(NC34CC5CC(CC(C5)C3)C4)C2=O)cc1OC (configuration not stated)	none
Cc1ccc(N=Nc2ccc(O)c3ncccc23)cc1C	none
CCN1CCN(C(=O)NC(C(=O)NC2C(=O)N3C(C(=O)O)=C(CSc4nnnn4C)CSC23)c2ccc(O)cc2)C(=O)C1=O (configuration not stated)	none
C[C@@H](CN(C)C)CN1c2ccccc2CCc2ccccc21	none
Cc1noc(C)c1C(=O)N1CCC2(CCCN(C(=O)Nc3cccc(F)c3)C2)CC1	none
CN1/C(=C\C=O)C(C)(C)c2ccccc21	none
Fc1cccc(Nc2ncnc3[nH]ncc23)c1	ERK EGF block 25.1µM
COc1cccc([C@@H]2Oc3ccc(OC)cc3C[C@H]2OC(=O)Nc2cc(OC)c(OC)c(OC)c2)c1	none
Oc1[nH]c2ccccc2c1N=Nc1ccccc1	none
Cc1cc(N(C)C)ccc1N=Nc1ccc2ncccc2c1	ERK EGF block 20µM
O=C1c2cccc(Sc3ccccc3)c2C(=O)c2c(Sc3ccccc3)cccc21	ERK EGF block 7.1µM
COc1cc(NS(C)(=O)=O)ccc1Cc1c2ccccc2nc2ccccc12	none
COc1ccc2c(c1)C(=O)[C@H](OC(=O)NCc1ccc3c(c1)OCO3)[C@@H](c1ccc(OC)c(Br)c1)O2	none
N#C/C(=C\c1ccc(-c2ccccc2)cc1)c1nc(-c2ccco2)cs1	none
CCCCC[C@H](O)/C=C/C=C\C=C\C=C\[C@@H](O)[C@@H](O)CCCC(=O)O	none
O=C1CC(c2ccccc2)CC(O)=C1C=Nc1ccc(Cl)cc1 (configuration not stated)	none
O=[N+]([O-])c1ccc(Sc2cccc[n+]2[O-])c2nonc12	ERK EGF block 25µM
COc1cc(/C=N/Nc2ccccc2[N+](=O)[O-])cc(OC)c1O	none
O=C(O)c1cccc2c1C(=O)c1ccccc1C2=O	none
O=C(O)CCCC/C=C\C[C@@H](O)/C=C/C=C/C=C\[C@@H](O)CCCC(=O)O	none
O=C(Nc1ccccc1)NN1CC(=O)N(c2ccc(Cl)cc2)CC1=O	none
O=C(CSc1nc2ccccc2c(=O)n1-c1ccccc1)N1CCc2ccccc2C1	ERK EGF block 28µM
CN1/C(=C\C=N\NC(=O)c2ccc(O)cc2)C(C)(C)c2ccccc21	none
Cc1ccc(C(=O)c2cc3ccccc3o2)cc1[N+](=O)[O-]	ERK EGF block 22µM
Oc1ccc2ccccc2c1N=Nc1ccc(F)cc1	ERK EGF block 12.6µM
CCC(C)CCCCC(=O)NC(CCN)C(=O)NC(C(=O)NC(CCN)C(=O)NC1CCNC(=O)C(C(C)O)NC(=O)C(CCN)NC(=O)C(CCN)NC(=O)C(CC(C)C)NC(=O)C(Cc2ccccc2)NC(=O)C(CCN)NC1=O)C(C)O (configuration not stated)	none
CCN(CC)CCCNC1=C(Cl)C(=O)c2ccccc2C1=O	none
C=N[C@H](C(=O)N[C@@H]1C(=O)N2[C@@H]1SC(C)(C)[C@@H]2C(=O)O)c1ccccc1	none
Nc1ncnc(Nc2cccc(F)c2)n1	none
CN1\C(=C/C=C/C=C/C=[N+](C)C)C(C)(C)c2ccccc21	ERK EGF block 15.8µM
COc1cccc(Nc2ncc3nc(CCc4ccccc4)c(=O)n(C4CC4)c3n2)c1	none
Nc1[nH]n(-c2ccccc2)c(=O)c1N=Nc1ccc2c(c1)OCO2	ERK EGF block 22.4µM
CC(C)OCCCNC(=S)NNC(=O)C(c1ccccc1)c1ccccc1	none
O=C(Nc1ccc2ccccc2c1)[C@H]1C[C@@H]1[C@H](NP(=O)(c1ccccc1)c1ccccc1)c1ccccc1	none
CC(C)COC[C@H](CN(Cc1ccccc1)c1ccccc1)N1CCCC1	none
O=c1cc(-c2ccccc2O)oc2c1ccc1ccccc12	none
Cc1oc(-c2cccc3ccccc23)nc1CN1CCN(c2ncnc3ccccc23)CC1	ERK EGF block 31.6µM
CCC(/C=C1\Sc2ccc(OC)cc2N1CCO)=C\c1sc2ccc(OC)cc2[n+]1CCO	ERK EGF block 14.1µM
COc1cc(C)c(CC/C(C)=C/C=C/C(C)=O)c(C)c1C	none
O=C(c1csnn1)N1CCC2(CC1)CCN(C(c1ccccc1)c1ccccc1)CC2	none
Oc1[nH]c2ccccc2c1N=Nc1ccc(F)cc1	none
CC1OC(OC2C(OC3C(O[C@H]4CC[C@]5(C)C6C=C[C@]78OC[C@@]9(CC[C@@H](C)[C@H](C)C97)[C@H](O)C[C@@]8(C)[C@]6(C)CC[C@H]5C4(C)C)OC(C)C(O)C3O)OC(CO)C(O)C2O)C(O)C(O)C1O (some centres not stated)	ERK EGF block 11.2µM
CCCCC/C=C\C/C=C\C/C=C\CCCCCCC(=O)NCCCC(=O)O	none
COc1cc2c(cc1OC)C1C(=O)c3c(cc4c(c3O)C=CC(C)(C)O4)OC1CO2 (configuration not stated)	none
CCN(CC)c1ccc(NC2CC(=O)N(CCc3ccc(OC)cc3)C2=O)cc1 (configuration not stated)	ERK EGF block 35µM
C[C@H]1CC2[C@@H]3CCC4=CC(=O)C=C[C@]4(C)[C@@]3(F)[C@@H](O)C[C@]2(C)[C@@]1(O)C(=O)CO (some centres not stated)	none
CC(=O)Nc1ccc(-c2csc(Nc3ccc(Cl)cn3)n2)cc1	none
